Records with an inconclusive call do not appear. Entries that show only a call come without a potency. Calls of active or inactive are those of the source. The call rests on the fitted dose curve; in most records, active means well fitted curve in the direction sought with a large enough effect; inconclusive means small, poorly fitted or top-dose-only effect, or another doubt; inactive means no such curve, though single readings can be large; an effect the other way counts as inactive or inconclusive.

In the first test the target is Aldehyde dehydrogenase, mitochondrial (Homo sapiens) (UniProt P05091). The experiment in a line: qHTS for Inhibitors of the Aldehyde Dehydrogenase Family (ALDH2) Primary screen (AID 2061308). Further: nearly all actives have a fitted effect of over 55% in size. The conditions noted are these: ALDH2 enzyme inhibition qHTS, 1536-well; series mostly up to 56 µM.
For `CC(C)(C)OC(=O)n1c2ccsc2c2cnn(Cc3ccccc3F)c(=O)c21`, the Potency result is “inactive”.
Regarding `COc1ccc(C(=O)N(Cc2ccccc2)Cc2ccccc2)c(O)c1`, the Potency result was “inactive”.
The same measure, in the same setting: the result for `CCN(CC)CCCC(C)n1c(-c2ccccc2)nc2c(NCCO)nc(C)nc21` (stereo not given) reads “inactive”; that for `O=C1CCCC2=C1C(c1ccncc1)N=C(Nc1nc3ccccc3o1)N2` (stereo not given), “inactive”.
The same measure, in the same setting: the result for `CC(C)Nc1oc(-c2cccc3ccccc23)nc1C#N` reads “inactive”; that for `Fc1cccc(-c2ccc(Nc3nc(-c4ccncc4)nc4ccccc34)cc2F)c1`, “inactive”.
For `COc1cccc(C2N=C(Nc3nc4ccccc4o3)NC3=C2C(=O)CCC3)c1` (stereo not given), the Potency entry is “inactive”.
The same measure, in the same setting: with `Cc1cccc(-c2ccc(=O)n(CC(=O)NCCc3ccccc3)n2)c1` the entry was “inactive”; with `O=C(CNC(=O)c1ccc2n[nH]nc2c1)OC(C(=O)Nc1cc(C(F)(F)F)ccc1Cl)c1ccccc1` (stereo not given), “inactive”; with `CC(C)(C)OC(=O)N1CCC(C(=O)Nc2ccc([S+](=O)([O-])Nc3nccs3)cc2)CC1`, “inactive”.
Still for that read-out and setting: with `COc1ccc(-c2ccc3ncnc(NCc4ccc(C)o4)c3c2)cc1OC` the entry was “inactive”; with `C=C1C(=O)OC2CC3(C)C(O)C(=O)C=C(C)C3CC12` (stereo not given), “inactive”; with `Cn1c(=O)c2c(nc(OC3CCN(C(=O)C4CC4)CC3)n2CCC(C)(C)C)n(C)c1=O`, “inactive”.
On to `O=C(NNC(=O)c1nc2ccccc2[nH]1)OCc1ccccc1`, for which the Potency result is “inactive”.
The same measure, in the same setting: the result for `CC(=O)Oc1ccc(C2(c3ccc(OC(C)=O)cc3)Oc3ccccc3NC2=O)cc1` reads “inactive”.
For `Nc1cccc([S+](=O)([O-])N2CCCN([S+](=O)([O-])c3cccc(N)c3)CC2)c1`, the Potency entry was “inactive”.
For `Cc1nc(NC2CCCCC2)c2nc(-c3ccccc3)n(CCN(C)C)c2n1`, the Potency result is “inactive”.
As to `COC(=O)[C@H](Cc1ccc(O[S+](=O)([O-])c2cccc3cnccc23)cc1)N(C)[S+](=O)([O-])c1ccc2cnccc2c1`, the Potency entry is “inactive”.
Still for that read-out and setting: the result for `O=C1C[C@]23C=CCN4CCC5c6cc7c(cc6N1[C@@]5(CC2)C43)OCO7` (stereo not given in full) reads “inactive”; that for `Cc1cc2c(s1)c1cnn(Cc3c(F)ccc(F)c3F)c(=O)c1n2C`, “inactive”.
The same measure, in the same setting: with `COc1cccc(NC(=O)C(OC(=O)CNC(=O)c2ccccc2)c2ccccc2)c1` (stereo not given) the entry was “inactive”.
Still for that read-out and setting: the result for `Clc1cccc(CSc2nc3ncc(Br)cc3[nH]2)c1` reads “inactive”; that for `CC(=O)OC1CC2C3(C)CCC(OC(=O)CC(=O)O)C(C)(C)C3CCC2(C)C2(C)CCC(C3(C)CCC(=O)O3)C12` (stereo not given), “inactive”.
On to `Cn1cnc(CN=C2NC3=C(C(=O)CCC3)C(c3[nH]ncc3Cl)N2)c1` (stereo not given), for which the Potency result is “inactive”.
As for `COc1cc(O)c(C(CC(=O)N2CCC(c3ccccc3)CC2)c2ccc(OC)c(OC)c2)c(OC)c1` (stereo not given), the Potency entry is “inactive”.
As for `NC(=O)C1CCN(c2nc(-c3ccc(Br)cc3)cs2)CC1`, the Potency entry is “inactive”.
Turning to `Cc1cc(N[S+](=O)([O-])c2ccc(NC(=O)Cc3cccc(Cl)c3Cl)cc2)no1`, the Potency entry is “inactive”.
As for `O=C(Nc1ccc(Cl)c([N+](=O)[O-])c1)Nc1nnc(C2CCCCC2)s1`, the Potency result is “inactive”.
Same read-out and setting: the result for `C=C(C(=O)OC[C@H]1O[C@@H](OC(=O)/C=C/c2ccccc2)[C@H](O)[C@@H](O)[C@@H]1O)C(O)CO` (stereo not given in full) reads “inactive”; that for `N#Cc1nc(-c2cccc3ccccc23)oc1NC1CNC1`, “inactive”; that for `COc1cc(NC(=O)C(OC(=O)CNC(=O)c2ccccc2)c2ccccc2)cc(C(F)(F)F)c1` (stereo not given), “inactive”.
With `Cc1nc(C)c(-c2ccc3ncnc(NCCc4cnc[nH]4)c3c2)s1`, the Potency entry is “inactive”.
Still for that read-out and setting: with `CCCn1c(C)nc2c(NCCCCN(C)C)nc(C)nc21` the entry was “inactive”; with `CCNC(=O)c1ccc(-c2ccc3ncnc(N4CCOCC4)c3c2)o1`, “inactive”; with `Cn1nnnc1Sc1ncnc2scc(-c3ccccc3Cl)c12`, “inactive”.
The same measure, in the same setting: with `N#Cc1ccc(C[C@@H](NS(=O)(=O)c2ccc(C(=O)O)cc2)C(=O)O)cc1` the entry was “inactive”; with `O=S(=O)(c1ccccc1)N1CCN(c2nccc(-c3cccs3)n2)CC1`, “inactive”.
`COc1ccc(O[C@@H]2O[C@H](CO)[C@H](O)[C@H](O)[C@H]2O)cc1`: the Potency result was “inactive”.
For `Cc1cnc(-c2ccccc2OC(C)C)nc1NCc1ccc(-n2ccnn2)cc1`, the Potency entry is “inactive”.
Regarding `Cc1cc(C)nc(NC(=S)N2CCN(c3ccc(C(F)(F)F)cn3)CC2)c1`, the Potency entry was “inactive”.

Another test concerns the target Retinaldehyde dehydrogenase 3 (Homo sapiens) (UniProt P47895). The experiment in a line: qHTS for Inhibitors of the Aldehyde Dehydrogenase Family (ALDH1A3) Primary screen (AID 2061315). The conditions noted are these: ALDH inhibition qHTS; series mostly up to 56 µM.
Consider `CC(C)(C)OC(=O)n1c2ccsc2c2cnn(Cc3ccccc3F)c(=O)c21`, for which the Potency result is “inactive”.
On the same count and under the same terms, the result for `COc1ccc(C(=O)N(Cc2ccccc2)Cc2ccccc2)c(O)c1` reads “inactive”.
Still for that read-out and setting: with `CCN(CC)CCCC(C)n1c(-c2ccccc2)nc2c(NCCO)nc(C)nc21` (stereo not given) the entry was “inactive”.
Regarding `O=C1CCCC2=C1C(c1ccncc1)N=C(Nc1nc3ccccc3o1)N2` (stereo not given), the Potency result is “inactive”.
As to `CC(C)Nc1oc(-c2cccc3ccccc23)nc1C#N`, the Potency result was “inactive”.
As for `Fc1cccc(-c2ccc(Nc3nc(-c4ccncc4)nc4ccccc34)cc2F)c1`, the Potency result is “inactive”.
On the same count and under the same terms, with `COc1cccc(C2N=C(Nc3nc4ccccc4o3)NC3=C2C(=O)CCC3)c1` (stereo not given) the entry was “inactive”.
In the case of `Cc1cccc(-c2ccc(=O)n(CC(=O)NCCc3ccccc3)n2)c1`, the Potency entry is “inactive”.
Same read-out and setting: with `O=C(CNC(=O)c1ccc2n[nH]nc2c1)OC(C(=O)Nc1cc(C(F)(F)F)ccc1Cl)c1ccccc1` (stereo not given) the entry was “inactive”; with `CC(C)(C)OC(=O)N1CCC(C(=O)Nc2ccc([S+](=O)([O-])Nc3nccs3)cc2)CC1`, “inactive”.
Still for that read-out and setting: with `COc1ccc(-c2ccc3ncnc(NCc4ccc(C)o4)c3c2)cc1OC` the entry was “inactive”.
Still for that read-out and setting: the result for `C=C1C(=O)OC2CC3(C)C(O)C(=O)C=C(C)C3CC12` (stereo not given) reads “inactive”.
For `Cn1c(=O)c2c(nc(OC3CCN(C(=O)C4CC4)CC3)n2CCC(C)(C)C)n(C)c1=O`, the Potency result was “inactive”.
Same read-out and setting: with `O=C(NNC(=O)c1nc2ccccc2[nH]1)OCc1ccccc1` the entry was “inactive”; with `CC(=O)Oc1ccc(C2(c3ccc(OC(C)=O)cc3)Oc3ccccc3NC2=O)cc1`, “inactive”; with `Nc1cccc([S+](=O)([O-])N2CCCN([S+](=O)([O-])c3cccc(N)c3)CC2)c1`, “inactive”.
Same read-out and setting: with `Cc1nc(NC2CCCCC2)c2nc(-c3ccccc3)n(CCN(C)C)c2n1` the entry was “inactive”; with `COC(=O)[C@H](Cc1ccc(O[S+](=O)([O-])c2cccc3cnccc23)cc1)N(C)[S+](=O)([O-])c1ccc2cnccc2c1`, “inactive”.
The same measure, in the same setting: the result for `O=C1C[C@]23C=CCN4CCC5c6cc7c(cc6N1[C@@]5(CC2)C43)OCO7` (stereo not given in full) reads “inactive”.
`Cc1cc2c(s1)c1cnn(Cc3c(F)ccc(F)c3F)c(=O)c1n2C`: the Potency entry was “inactive”.
On to `COc1cccc(NC(=O)C(OC(=O)CNC(=O)c2ccccc2)c2ccccc2)c1` (stereo not given), for which the Potency entry is “inactive”.
Same read-out and setting: with `Clc1cccc(CSc2nc3ncc(Br)cc3[nH]2)c1` the entry was “inactive”; with `CC(=O)OC1CC2C3(C)CCC(OC(=O)CC(=O)O)C(C)(C)C3CCC2(C)C2(C)CCC(C3(C)CCC(=O)O3)C12` (stereo not given), “inactive”; with `Cn1cnc(CN=C2NC3=C(C(=O)CCC3)C(c3[nH]ncc3Cl)N2)c1` (stereo not given), “inactive”.
As for `COc1cc(O)c(C(CC(=O)N2CCC(c3ccccc3)CC2)c2ccc(OC)c(OC)c2)c(OC)c1` (stereo not given), the Potency result is “inactive”.
Same read-out and setting: the result for `NC(=O)C1CCN(c2nc(-c3ccc(Br)cc3)cs2)CC1` reads “inactive”; that for `Cc1cc(N[S+](=O)([O-])c2ccc(NC(=O)Cc3cccc(Cl)c3Cl)cc2)no1`, “inactive”.
Same read-out and setting: the result for `O=C(Nc1ccc(Cl)c([N+](=O)[O-])c1)Nc1nnc(C2CCCCC2)s1` reads “inactive”; that for `C=C(C(=O)OC[C@H]1O[C@@H](OC(=O)/C=C/c2ccccc2)[C@H](O)[C@@H](O)[C@@H]1O)C(O)CO` (stereo not given in full), “inactive”; that for `N#Cc1nc(-c2cccc3ccccc23)oc1NC1CNC1`, “inactive”.
Still for that read-out and setting: the result for `COc1cc(NC(=O)C(OC(=O)CNC(=O)c2ccccc2)c2ccccc2)cc(C(F)(F)F)c1` (stereo not given) reads “inactive”; that for `Cc1nc(C)c(-c2ccc3ncnc(NCCc4cnc[nH]4)c3c2)s1`, “inactive”.
Take `CCCn1c(C)nc2c(NCCCCN(C)C)nc(C)nc21`: the Potency entry was “inactive”.
Consider `CCNC(=O)c1ccc(-c2ccc3ncnc(N4CCOCC4)c3c2)o1`, for which the Potency result was “inactive”.
In the case of `Cn1nnnc1Sc1ncnc2scc(-c3ccccc3Cl)c12`, the Potency entry was “inactive”.
Same read-out and setting: the result for `N#Cc1ccc(C[C@@H](NS(=O)(=O)c2ccc(C(=O)O)cc2)C(=O)O)cc1` reads “inactive”; that for `O=S(=O)(c1ccccc1)N1CCN(c2nccc(-c3cccs3)n2)CC1`, “inactive”.
In the case of `COc1ccc(O[C@@H]2O[C@H](CO)[C@H](O)[C@H](O)[C@H]2O)cc1`, the Potency entry was “inactive”.
Same read-out and setting: with `Cc1cnc(-c2ccccc2OC(C)C)nc1NCc1ccc(-n2ccnn2)cc1` the entry was “inactive”; with `Cc1cc(C)nc(NC(=S)N2CCN(c3ccc(C(F)(F)F)cn3)CC2)c1`, “inactive”.

Values taken from PubChem BioAssay (NCATS).
